Shown are actives, neighbours in structure and some others; about 2.3% of the full set was active somewhere.
aSyn 5UTR inh: MLPCN primary screen, SNCA 5' untranslated region. alpha-synuclein 5'UTR reporter, inhibitor activity. inhibition, % (tested at 7.5 µM). 0.82% of 300,000 active; in the data active = inhibition above about 60%;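 also: H4 neuroglioblastoma cells stably carrying SNCA 5'UTR luciferase fusion; 0% = DMSO wells and 100% = positive control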
697 NFkB inh: inhibitors of PMA/ionomycin-induced NF-kB reporter, 697 cells, primary screen, B-cell NF-kB inhibitor project, cell-based, luminescence, uHTS. 697 B-cell NF-kB luciferase reporter, 16 h. 0.33% of 330,000 active. inhibition, % at 4 µM. AID 435022, 2010; in the data active = inhibition above about 35%
Shn3 inh set2: reduction of Shn3 3'UTR firefly luciferase signal, primary screen, Schnurri-3 inhibitor project, cell-based, Clone20 osteoblasts, set 2 | inhibition, % at 12.5 µM | Clone20 osteoblast Shn3 3'UTR firefly luciferase, 24 h | 0.52% of 360,000 active;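 active = mean inhibition of at least 75% with every replicate also reaching 75%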;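 also: 0% = median of neutral control wells and 100% = pilot-screen positive control compound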
TAG inh: inhibitors of triacylglycerol accumulation, primary screen, cell-based, uHTS, fluorescence, H9c2. H9c2 cells, Nile Red lipid (TAG) fluorescence; cells loaded with 200 µM oleic acid. inhibition, % at 12.5 µM. 0.66% of 230,000 active. AID 651582, 2012;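 active = pattern-corrected inhibition of lipid staining of at least 50% with the nuclear-stain viability signal not falling by more than 50%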;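 also: 0% = DMSO wells and 100% = triacsin C control wells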
Jurkat NFkB inh: inhibitors of induced NF-kB luciferase reporter, primary screen, TCR NF-kB activation inhibitor project, cell-based, luminescence, uHTS. inhibition, % at 4 µM. Jurkat, PMA/ionomycin-induced NF-kB luciferase reporter. AID 435003, 2010. 0.53% of 330,000 active; in the data active = inhibition above about 50%
Gli-Sufu block: Gli-Sufu pathway antagonists, primary screen, luciferase luminescence, Sufu-KO-LIGHT cells, uHTS; Sufu-KO-LIGHT fibroblasts, Gli luciferase reporter luminescence; inhibition, % at 5 µM; 0.74% of 340,000 active;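 active = inhibition above about 55%, limit read from the data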;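 also: 0% = DMSO-treated cells and 100% = wells with medium but no cells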
Jurkat NFkB conf: PMA/ionomycin-induced NF-kB reporter inhibitors, Jurkat retest, confirmation, T-cell NF-kB inhibitor project, cell-based, luminescence, single concentration. shares compounds with Jurkat NFkB inh. Jurkat NF-kB luciferase, 16 h. inhibition, % at 4 µM. 27% of 2,700 active;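 active = inhibition reaching about 45% at 4 µM in either replicate, limit read from the data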;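 also: plate controls were PMA/ionomycin stimulated DMSO wells for no effect and unstimulated DMSO wells for full effect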
Numbers without * were called inactive; ? = inconclusive; · = not tested or not shown.

SMILES | aSyn 5UTR inh | 697 NFkB inh | Shn3 inh set2 | TAG inh | Jurkat NFkB inh | Gli-Sufu block | Jurkat NFkB conf
Cc1ccc(C(=O)/C=C/Nc2ccc([N+](=O)[O-])cc2Br)cc1 | -124 | -187 | -85 | 0 | -165 | -94 | -41
CCCNC(=O)Nc1cccc(C(=O)OC)c1 | 7 | -3 | 12 | 2 | 2 | 5 | ·
COC(=O)CSC(=S)N1CCCC(C)C1 (stereo not drawn) | 3 | 5 | -2 | 1 | -6 | -3 | ·
CSc1nc2nc(Cl)c(Cl)nc2[nH]1 | · | · | 5 | -1 | · | · | ·
O=C(NCc1ccccc1)c1ccc(C(=O)NCc2ccccc2)cc1 | · | · | -5 | 12 | · | 0 | ·
COc1cccc(C(=O)Nc2ccc3c(cc2=O)[C@@H](NC(C)=O)CCc2cc(OC)c(OC)c(OC)c2-3)c1 | -1 | 4 | 16 | · | 47 | 5 | ·
Cc1ccc(C)c(NS(=O)(=O)c2cc(C(=O)NCC3CCCO3)ccc2C)c1 (stereo not drawn) | -19 | -26 | 8 | 2 | -16 | 10 | ·
COc1ccc(CN2C(=O)CS/C2=N/N=C/c2cccs2)cc1 | -59 | -46 | -4 | -11 | -5 | -13 | ·
CCn1cc2nc(SCC(=O)Nc3ccc(OC)cc3OC)n(Cc3ccc(OC)cc3)c(=O)c2n1 | -6 | -23 | 26 | · | 52* | 0 | 30
NS(=O)(=O)c1ccc(CNC(=O)C23CC4CC(CC(C4)C2)C3)cc1 | 12 | -16 | 11 | 13 | 1 | -8 | ·
COc1ccc2c(C)cc(SCC(=O)NC3CCCC3)nc2c1 | · | -3 | -44 | -44 | 1 | -5 | ·
Cc1[nH]c(=S)[nH]c(=O)c1CCCO | 2 | 6 | 26 | 10 | 10 | 28 | ·
COC(=O)c1ccc(NC(=O)c2c(Br)cnn2C)cc1 | -53 | -6 | -3 | · | -26 | 2 | ·
CCn1c(N2CCN(CC(=O)c3c(C)n(C)c4ccc(OC)cc34)CC2)nc2c1c(=O)[nH]c(=O)n2C | 13 | 1 | 6 | 9 | 2 | -3 | ·
OCCCNc1c2ccccc2nc2ccccc12 | -155 | 18 | -16 | · | 84* | 8 | -23
O=C(O)c1ccc(O)c(O)c1 | -6 | 5 | 1 | · | -15 | 3 | ·
CC12CCC(=O)C=C1CCC1C2C(=O)CC2(C)C1CCC2(O)C(=O)CO (stereo not drawn) | -8 | -5 | 0 | 7 | -3 | 12 | ·
N#CCC(CNc1ncc(C(F)(F)F)cc1Cl)OC(=O)c1ccc(Cl)cc1Cl (stereo not drawn) | -18 | -5 | -16 | · | 70* | 10 | 11
O=C(Nc1ccc(-c2csc(Nc3ccccc3)n2)cc1)c1cc([N+](=O)[O-])cc(C(F)(F)F)c1 | 9 | -35 | 7 | 39 | -2 | 15 | ·
CNc1cnn(-c2ccccc2)c(=O)c1Cl | -24 | -16 | -15 | 2 | -6 | -18 | ·
Cc1nc(N2CCC(C)CC2)c2oc3ccccc3c2n1 | 29 | -37 | 46 | -19 | 10 | 10 | ·
C=CCn1c(SCC(=O)NC2CCS(=O)(=O)C2)nc2scc(C3CC3)c2c1=O (stereo not drawn) | 13 | -21 | 8 | 4 | -6 | -2 | ·
O=C(CCN1C(=O)/C(=C/c2ccccc2Cl)SC1=S)NNC(=O)c1cccnc1 | -21 | -6 | 4 | -3 | -3 | 5 | ·
O=C(Nc1nc(-c2ccccn2)cs1)c1ccc(Cl)s1 | 68* | -98 | 90* | 54* | 65* | 76* | 44
O=C(NNC(=O)C12CC3CC(CC(C3)C1)C2)c1ccccn1 | -50 | 23 | -15 | 28 | 72* | 2 | 23
SMILES | aSyn 5UTR inh | 697 NFkB inh | Shn3 inh set2 | TAG inh | Jurkat NFkB inh | Gli-Sufu block | Jurkat NFkB conf
COc1cc(C2=NOC(C(=O)NCc3ccco3)C2)cc(OC)c1OC (stereo not drawn) | 12 | -9 | 2 | · | 66* | -1 | 6
Oc1cccc2ccc(/C=C/c3cccs3)nc12 | -172 | -177 | -9 | · | -189 | 7 | -146
CC(=O)Nc1ccc(NC(=S)NC(=O)c2cc3ccccc3o2)cc1 | -71 | -31 | -10 | -17 | -12 | -15 | ·
O=C(c1ccccc1-c1ccccc1)N1CCN(c2ccccn2)CC1 | -2 | -21 | 1 | · | 69* | 5 | 41
COc1ccc(CC(=O)NNC(=O)c2ccccc2)cc1OC | · | 12 | -9 | -5 | -15 | -16 | ·
Cc1cccc2sc(N(CCCN(C)C)C(=O)c3ccc(S(=O)(=O)N4CCc5ccccc5C4)cc3)nc12 | 37 | -36 | 16 | 17 | 33 | 27 | ·
O=[N+]([O-])c1ccc(O)c(/C=N/Nc2nc3ccccc3[nH]2)c1 | 47 | -65 | 72 | · | 55* | 12 | 34
Cc1ccc(CNc2ccc3c(c2)ncn3C(C)(C)C)cc1 | -97 | -160 | -45 | -11 | -161 | -80 | -22
Cc1ccc(C(=O)Nc2c(C)n(C)n(-c3ccccc3)c2=O)cc1 | -10 | 22 | -8 | 3 | 8 | -5 | ·
Cc1cc(-c2ccc(C(C)C)c(S(=O)(=O)N3CCN(c4ccccc4)CC3)c2)on1 | ? | -53 | -33 | · | 53* | 40 | 47*
COc1ccc2nc(SCC(=O)NC3CCCC3)c(C)cc2c1 | -48 | -26 | -28 | · | 50* | 36 | 31
CN1C[C@@H]2C(c3ccc(C(F)(F)F)cc3)C3(c4ccccc4)CC2(C3)[C@H]1c1ccccc1 (stereo partly drawn) | 19 | -11 | 3 | -8 | -6 | 1 | ·
O=C(CN1CCCCC1)c1c[nH]c2ccccc12 | 23 | 1 | -3 | 10 | -12 | 9 | ·
Fc1ccccc1Cn1nnc(-c2ccc3c(c2)OCO3)n1 | -77 | -150 | -83 | -4 | -162 | -150 | -127
CNc1ccc2ncc(-c3ccccc3C(C)=O)n2n1 | · | · | 0 | -7 | · | · | ·
NS(=O)(=O)c1ccc(NC(=O)CCC(=O)N2CCOCC2)cc1 | -15 | 3 | -2 | · | 6 | -3 | ·
COc1cc(C(=O)N2CC(=O)Nc3ccccc32)cc(OC)c1OC | · | · | -3 | 25 | · | · | ·
Cc1ccc(CNc2ccc3c(c2)nc(C)n3C)cc1 | -64 | -201 | -45 | 19 | -156 | -48 | -59
COc1cc(SC)ccc1C(=O)Nc1ccc(C)cc1C | -54 | -112 | -58 | · | -153 | -84 | -87
Cc1cc(C)c2nc(N)sc2c1 | -15 | 12 | -5 | 0 | -4 | -9 | ·
O=[N+]([O-])c1ccc(N/N=C/c2ccccc2O)cc1 | -165 | -33 | -5 | · | 61* | 22 | -31
COc1cccc(-c2cc(C(=O)Nc3cc(C)n(Cc4ccc(Cl)cc4)n3)no2)c1 | 16 | 28 | 18 | · | 61* | -3 | 42
Cc1cc(C)c(C(=O)CSc2nnc(C)s2)c(C)c1 | -6 | -1 | -9 | -5 | -11 | 25 | ·

Source: PubChem (several laboratories)
